From PubChem
This is a sample that favours compounds with a hit; in the whole collection about 4.1% have one here.
DAX1 inh-1 = blocks DAX1 repression of SF-1 activated StAR promoter; HEK293T StAR-luciferase reporter, SF-1/DAX-1 repression relief; inhibition, % at 6.8 µM; actives 1.1% (n = 370,000); AID 652010;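 active = inhibition above the mean over all tested compounds plus 3 SD, cut at about 3.6% in these data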;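 note: 0% = DAX-1 cells with DMSO and 100% = cells lacking DAX-1 with DMSO; higher inhibition means more luminescence from relief of DAX-1 repression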
ssDAF12 agonist = S. stercoralis DAF-12 activation, primary screen; HEK293 ssDAF-12/GRIP1 lit1-tk-luc reporter, luminescence; % of 3 µM dafachronic acid response; activation, % at 6.8 µM; actives 1% (n = 370,000);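 active = activation above the mean over all tested compounds plus 3 SD, cut at about 0.9% in these data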;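 note: 0% = DMSO-only wells and 100% = 3 µM delta7-dafachronic acid wells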
DAX1 inh-2 = inhibits human nuclear receptor DAX1. actives 0.99% (n = 340,000). HEK293 Gal4-DAX1 luciferase reporter, luminescence. P51843. inhibition, % at 6.75 µM. AID 504766;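 active = inhibition above the mean over all tested compounds plus 3 SD, cut at about 4.2% in these data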;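 note: 0% = DAX1-transfected cells with DMSO and 100% = empty-vector control cells with DMSO; inhibition shows as a rise in luminescence from relieved DAX1 repression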
Target sequence (P51843 207-470 limits assumed): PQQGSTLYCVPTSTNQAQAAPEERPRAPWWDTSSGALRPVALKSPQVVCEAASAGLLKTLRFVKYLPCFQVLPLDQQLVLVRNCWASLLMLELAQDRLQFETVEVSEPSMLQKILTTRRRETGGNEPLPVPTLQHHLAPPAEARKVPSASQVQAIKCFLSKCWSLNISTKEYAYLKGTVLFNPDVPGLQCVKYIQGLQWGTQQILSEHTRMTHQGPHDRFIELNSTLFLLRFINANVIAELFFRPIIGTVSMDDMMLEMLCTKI
hgDAF12 agonist = agonists of H. glycines DAF-12 nuclear receptor. actives 1.8% (n = 370,000). HEK293 GAL4-hgDAF12 UAS-luciferase reporter, agonist luminescence; normalized to butyrate control. activation, % at 6.8 µM;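 active = activation above a cutoff set at the mean of all screened compounds plus 3 SD, cut at about 10% in these data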;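 note: 0% = DMSO wells and 100% = sodium butyrate wells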
hcDAF-12 act = activators of H. contortus DAF-12 nuclear receptor; actives 1.4% (n = 370,000); activation, % at 6.8 µM; HEK293 hcDAF-12 lit1-tk-luc reporter, luminescence; 0% DMSO, 100% Δ7-dafachronic acid;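 active = activation above the mean of all tested compounds plus 3 SD, cut at about 5.5% in these data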;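 note: 100% = response to 3 µM Δ7-dafachronic acid high control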
Numbers without * were called inactive; / = no result shown.

SMILES	DAX1 inh-1	ssDAF12 agonist	DAX1 inh-2	hgDAF12 agonist	hcDAF-12 act
Cc1c(C(=O)N2CCC[C@H]2C(N)=O)oc2c(F)cccc12	0.2	-0.7	6.0*	0.7	-0.2
Oc1ccc(/C=N/Nc2ccc(C(F)(F)F)cn2)c(O)c1	-1.5	-0.9	-0.1	-4.4	-1.4
Cn1c(=O)[nH]c(=O)c2c1nc(Br)n2C/C=N/NC(=O)c1ccccc1	0.8	-0.3	4.6*	5.8	0.4
COc1cccc(=O)c2c(C)n(CC(=O)c3ccccc3)c(C)c12	0.0	1.5*	-0.6	-0.6	0.7
CCOc1cccc(-c2cc(C(=O)NN)[nH]n2)c1	0.5	-1.6	1.9	11.3*	0.9
CCOC(=O)c1[nH]c(C)c(C(=O)Nc2ccc3c(c2)OCCO3)c1C	-1.2	-2.1	-1.2	-2.0	-2.9
Cc1ccccc1C(=O)N1CCN(C(=O)C(=O)c2cccc(C(F)(F)F)c2)CC1	1.2	-1.0	/	-0.6	-1.6
Cc1n[nH]c(C)c1S(=O)(=O)NCCc1c[nH]c2ccccc12	0.3	-0.5	/	-2.4	1.2
Cc1ccc(C(=O)NCCC(=O)N2CCC3(CC2)NCCc2[nH]cnc23)cc1	0.4	-0.6	0.6	1.8	0.1
COc1cc2c(c(OC)c1OC)-c1ccc(NCc3ccccc3)c(=O)cc1C(NC(C)=O)CC2 (centres undefined)	4.0*	-1.2	-0.1	-5.0	-0.4
S=C1NC2(CCCCCC2)NN1c1ccccc1	1.0	-0.3	/	-0.6	-0.4
COc1ccc(OC)c(/C=C/C(=O)NC2=NCCS2)c1	1.0	-0.8	-0.3	1.8	2.0
C=CCn1cnc2c(nnn2Cc2ccc(F)cc2)c1=O	0.4	-0.7	4.6*	0.3	-2.2
CNC(=O)CSc1nnc(-c2cccnc2)n1-c1ccc(C)cc1	-0.8	-0.2	4.4*	0.5	-1.6
Cc1ccc(C(=O)NC2CCCCN(Cc3cccc(F)c3)C2=O)cc1 (centres undefined)	0.3	-1.4	/	5.4	1.8
N#CC1=C(SCC(=O)c2ccccc2)NC2=C(C(=O)CCC2)C1c1ccco1 (centres undefined)	-1.4	-0.6	-0.3	12.6*	2.3
COc1cc(/C=N/Nc2nncc3ccccc23)cc(OC)c1OC	0.9	-0.9	1.2	7.6	-0.5
COc1cccc(NC(=O)CN(C)CC(=O)Nc2ccc3c(c2)OCO3)c1	1.2	-1.0	-1.3	-1.5	-1.6
O=C1N=C(N2CCOCC2)S/C1=C1\C(=O)N(Cc2ccccc2)c2ccccc21	-0.1	-1.2	4.4*	3.6	0.5
CC(C)c1ccc2oc(-c3cc(N)ccc3O)nc2c1	-1.1	-1.9	-1.2	-8.2	-0.3
Cn1c(NCc2cccs2)nc2ccccc21	1.2	1.7*	1.7	8.0	6.1*
CCN(CC)S(=O)(=O)c1ccc(-c2nnc(SCC(=O)Nc3nc(C)cs3)o2)cc1	0.1	-1.2	-0.9	-1.6	-2.1
C=CCOc1ccc(/C=C(\C#N)C(=O)Nc2ccccn2)cc1OC	-0.2	-0.9	4.7*	-1.3	-0.9
CCSc1nsc(NC(=O)Nc2ccccc2F)n1	0.2	-0.5	1.4	11.3*	2.4
CCc1cc(-c2nnn(-c3cc(C(C)C)ccc3C)c2CC)ccc1-c1cn(CCc2c[nH]c3ccccc23)nn1	-1.2	-1.1	-1.1	0.3	0.1
SMILES	DAX1 inh-1	ssDAF12 agonist	DAX1 inh-2	hgDAF12 agonist	hcDAF-12 act
COc1ccc(C(=O)CC(=O)c2ccc(C(C)(C)C)cc2)cc1	0.9	-1.2	-0.7	5.4	-0.9
Cc1ccc2oc(=O)c(/C=C(\O)c3cccs3)nc2c1	1.7	0.5	5.6*	8.1	5.6*
Fc1ccc(F)c(C2=NNC(=NCC3CCCO3)SC2)c1 (centres undefined)	1.0	0.1	1.6	11.8*	5.0
CSc1nc(O)c(C(c2cccc([N+](=O)[O-])c2)c2c(O)nc(SC)[nH]c2=O)c(=O)[nH]1	-0.5	0.7	1.1	-0.1	6.0*
C=CCSc1n[nH]c(-c2ccc(OC)cc2)n1	2.0	-0.5	2.2	12.1*	3.5
O=C(NCc1ccccc1F)C1C2C=CC3(CN(Cc4ccccc4)C(=O)C13)O2 (centres undefined)	0.3	-1.2	/	-1.5	-2.0
CSc1nnc2c3ccccc3c3ccccc3c2n1	0.0	1.2*	1.4	-0.9	3.2
O=C(NC(=S)N1CCc2ccccc21)C1CCC1	0.0	-0.6	0.0	-3.5	5.7*
COc1ccc(S(=O)(=O)Nc2cc(Cl)ccc2OC)cc1	-2.1	2.7*	-1.2	3.5	-0.5
CCCCS(=O)(=O)N1C2=NC(C(=O)OCC)=C(C(=O)OCC)C3N(Cc4ccc(Br)cc4)c4ccccc4[C@]23C[C@H]1C(=O)OC (some centres undefined)	-0.2	-0.6	/	1.4	2.0
CC(=O)c1sc(NC(=O)c2cnc(Cl)c(Cl)c2)nc1C	0.5	-0.2	1.4	6.1	4.2
O=C1C(=O)c2cccnc2-c2ncccc21	-8.9	-3.6	/	-20.5	-9.2
O=C(N/N=C/c1c[nH]c2ccccc12)c1cc(Br)ccc1O	0.2	1.3*	-1.1	9.9	5.3
CCOC(=O)c1cc(-c2ccccc2)n(CCC(=O)O)c1C	-0.6	-1.2	4.4*	5.5	-1.8
COc1cccc2c1oc1c(SCc3nc4ccccc4[nH]3)nc(C)nc12	0.1	0.1	-1.0	-1.4	-0.6
COC(=O)[C@]12C[C@H](CC(=O)N3CCOCC3)C(=O)N(CCc3ccc(OC)c(OC)c3)C1=C[C@H](C(C)(C)C)O[C@@H]2C	-1.1	-0.9	/	-2.3	-0.8
O=C(c1ccccc1)N(c1ccccc1)c1nccc2ccccc12	-1.0	0.0	-1.1	0.3	-0.3
CNc1nc(Nc2ccc(Br)cc2)nc(N)c1[N+](=O)[O-]	1.4	1.2*	0.7	2.8	5.5
Cc1c(C(=O)N2CCN(c3ccccn3)CC2)oc2c(F)cccc12	0.2	-1.1	-1.3	-2.1	-2.6
CCC1COC(c2cccn2Cc2ccccc2Cl)=N1 (centres undefined)	0.2	-1.4	5.9*	3.5	1.1
COC(=O)C[C@H]1C[C@H]2c3cc(NC(=O)C4CCOCC4)ccc3O[C@H]2[C@H](CO)O1	0.3	0.8	0.4	2.1	1.0
COc1cccc(NC(=O)COC(=O)c2ccccc2F)c1	1.0	-1.6	-1.1	-1.4	-2.2
CC(C)(C)n1cnc2cc(NCc3cccs3)ccc21	3.1	-1.0	0.5	6.5	-0.3
CC(C)c1ccc(NC(=O)C2=NNC(=O)CC2)cc1	2.2	-0.9	5.3*	7.3	3.3
COC(=O)C[C@H]1CC[C@@H]2[C@@H](COc3ccc(NC(=O)C4CCCCC4)cc3C(=O)N2C)O1	-0.1	-0.7	/	10.4	-1.5
C=CCCC1CN(Cc2ccc(OC)cc2)S(=O)(=O)c2c(cccc2N(C)S(=O)(=O)c2ccc(C)cc2)O1 (centres undefined)	-1.2	-0.8	/	-1.3	-2.8
O=C(Nc1ccccn1)c1ccc2c(c1)OCCO2	4.2*	-0.3	1.9	12.6*	3.3
C/C(=N\NC(=O)CCn1nnc2ccccc21)c1ccco1	0.0	-0.4	4.7*	-1.6	-1.1
COc1cc2c(c(OC)c1OC)-c1ccc(NC(=O)c3ccc(F)cc3)c(=O)cc1[C@@H](NC(C)=O)CC2	-0.4	-0.2	-0.6	-1.5	1.1
